According to PubChem BioAssay (NCATS):
Results filed as inconclusive are left out. Activity calls are given as the source filed them. Calls come from the whole dose curve; as a rule, active = well fitted curve in the direction sought with a large enough effect; inconclusive = small, poorly fitted or top-dose-only effect, or another doubt; inactive = no such curve, though single readings can be large; an effect the other way counts as inactive or inconclusive.

Columns and labels:
[1] = qHTS for H2AX Agonists against the NCATS CANVASS Library (AID 1347378); conditions: CHO-K1 H2AX phosphorylation, HTRF TR-FRET, 3 h; series mostly up to 76.9 µM; note: potency is the fitted concentration of half-maximal effect
Method in brief: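 CHO-K1 cells were plated overnight at 37C, then exposed to compounds (concentration series, 0.76% DMSO final) for 3 hr at 37C. Lysates received Eu-cryptate anti-pH2AX (S139) and d2 anti-H2AX antibodies; after 24 hr at room temperature, TR-FRET 665/620 nm ratio was read.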

[2] = qHTS for Inflammasome Signaling Inhibitors: IL-1-beta AlphaLISA screen against the NCATS CANVASS Library (AID 1347379); conditions: THP-1 LPS/ATP, IL-1B AlphaLISA secretion, 16 h; series mostly up to 57.5 µM;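 note: human THP-1 cells primed with LPS then triggered with ATP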
Method in brief: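 THP-1, 1 hr compound pre-incubation, then LPS 250 ng/mL + ATP 1.25 mM (final); 16 hr total with compound; IL-1B AlphaLISA, ex 680/em 615 nm; 11-point qHTS, up to 57.5 uM final.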

[3] = qHTS for Antimalaria activity screened against the NCATS CANVASS Library (AID 1347380); note: potency is the fitted concentration of half-maximal effect; nearly all actives have a fitted effect of over 40% in size; conditions: P. falciparum Dd2 growth, SYBR Green fluorescence, 72 h
Method in brief: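 SYBR Green fluorescence (ex 485, em 535 nm) read after saponin/Triton lysis and 18 h further incubation; Dd2 asexual blood-stage parasites, 72 h compound exposure, 11-pt concentration series, 2.5% hematocrit, 0.3% parasitemia.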

[4] = Inflammasome Signaling qHTS Counterscreen: IL-1-beta AlphaLISA counterscreen against the NCATS CANVASS Library (AID 1347381); conditions: Purified IL-1beta AlphaLISA signal interference counterscreen; series mostly up to 57.5 µM;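 note: cell-free check with purified IL-1β in medium and no THP-1 cells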
Method in brief: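 Here, no cellular stimulation occurs; compounds in an 11-point series meet 4 pg purified IL-1-beta directly. Bead-based AlphaLISA detection follows (1 h acceptor/antibody, then 30 min donor, dark, room temperature), with excitation at 680 nm.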

[5] = Cytotoxicity qHTS for assessment of Hepg2 cells membrane integrity screened against the NCATS CANVASS Library (AID 1347387); conditions: HepG2 LDH release (CytoTox-ONE) fluorescence, 5 h; series mostly up to 46.1 µM
Method in brief: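 LDH release read by fluorescence (560 nm ex/590 nm em) after CytoTox-ONE addition and 10 min RT; signal tracks lysed cells. HepG2, 2000 cells/well, plated overnight; compound 5 hr, 37C, 5% CO2, final 0.59 nM - 46 uM, 11 points.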

[6] = qHTS for Activators of p53 Stress Response Pathway screened against the NCATS CANVASS Library (AID 1347388); conditions: p53RE-bla HCT-116, beta-lactamase reporter, 16 h; series mostly up to 46.1 µM
Method in brief: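 p53RE-bla HCT-116 cells (4000/well) were plated 5 h at 37C, exposed to compounds for 16 h at 37C over an 11-point concentration series, then loaded with CCF4 for 2 h at room temperature; 460/530 nm emission ratio read.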

[7] = qHTS assay for small molecule disruptors of mitochondrial membrane potential screened against the NCATS CANVASS Library (AID 1347389); conditions: HepG2 mitochondrial membrane potential, m-MPI red/green ratio, 1.5 h; series mostly up to 46.1 µM; note: nearly all actives have a fitted effect of over 60% in size; note: potency is the fitted concentration of half-maximal effect
Method in brief: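 Red/green fluorescence ratio read-out: J-aggregates ex 540/em 590 nm, monomers ex 490/em 535 nm. HepG2, 1 hr compound treatment, then 30 min Mito-MPS dye at 37C. 11-pt qHTS concentration series.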

[8] = qHTS for activators of dead-cell proteases activity screened against the NCATS CANVASS Library (AID 1347392); conditions: HepG2 cytotoxicity, dead-cell protease luminescence, 5 h; series mostly up to 46.1 µM;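 note: luminescence from protease leaking out of membrane-damaged cells cleaving impermeant substrate; rising signal means more cytotoxicity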
From the text: (§1) Natural products and their derivatives continue to be wellsprings of nascent therapeutic potential. However, many laboratories have limited resources for biological evaluation, leaving their previously isolated or synthesized compounds largely or completely untested. To address this issue, the Canvass library of natural products was assembled (https://tripod.nih.gov/canvass), in collaboration with academic and industry researchers, for quantitative high-throughput screening (qHTS) across a diverse set of cell-based and biochemical assays. The pure (>85% purity by liquid chromatography/mass spectrometry [LC/MS]) Canvass library of 346 natural products were submitted by 45 academic laboratories and companies around the world. […] The library was formatted into 1536-well plates and evaluated in 50 qHTS (in an 11-pnt concentration series) bioassays with broad scope of disease-relevant mechanisms. The resulting data set from 50 different assays was then systematically analyzed to identify overall trends and specific natural products with interesting biological activities. […] The amount of luminescence directly correlates with the percentage of cells undergoing cytotoxic stress. […]
Protease-screen assay protocol: 1. […] The luminescence readout was obtained using the ViewLux plate reader (PerkinElmer) using a clear emission filter, 2x binning, 1 sec exposure settings.

[9] = qHTS for inhibitors of ER calcium dysfunction: SERCaMP assay screened against the NCATS CANVASS Library (AID 1347393); conditions: SH-SY5Y GLuc-SERCaMP (Gaussia luciferase released on ER calcium loss) secretion, thapsigargin, luminescence; series mostly up to 76.6 µM; note: nearly all actives have a fitted effect of over 40% in size; note: potency is the fitted concentration of half-maximal effect
Method in brief: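 qHTS in SH-SY5Y reporter cells: 16 h compound pretreatment, 4 h thapsigargin, then secreted Gaussia luciferase measured by luminescence.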

[10] = Vero-766 cells viability qHTS against the NCATS CANVASS Library: Counterscreen for Zika virus inhibition assay (AID 1347394); conditions: Vero 766 viability, CellTiter-Glo luminescence, 72 h; series mostly up to 46.1 µM; note: nearly all actives have a fitted effect of over 60% in size; note: potency is the fitted concentration of half-maximal effect
From the text: as §1, with “A decrease in the” for “The amount of”, “signal is caused by” for “directly correlates with the percentage of cells undergoing”, “compounds.” for “stress.”
Zika-counterscreen assay protocol: 1. […] Luminescence signal was obtained via the ViewLux plate reader (Perkin Elmer) using the clear emission filter and 1x binning, 2 seconds exposure settings.

Measured: Potency

O=c1cc(-c2ccccc2)oc2c(O)c(O)ccc12
active: [1] 34.4 µM | [3] 0.0067 µM | [7] 18.6 µM | [9] 38.4 µM | [10] 23.4 µM
inactive: [2] | [4] | [5] | [6] | [8]

O=C(O)c1cc(O)c(O)c(O)c1
active: [3] 0.0053 µM
inactive: all other assays above
